PubChem BioAssay (NCATS)
Results filed as inconclusive are left out. Entries that show only a call come without a potency. The source made the active and inactive calls. Calls follow the shape of the full dose curve.

Assay: Cytotoxicity counterscreen for inhibitors of SARS-CoV-2 cell entry (AID 1645845); also: nearly all actives have a fitted effect of over 50% in size
Details: cell viability (SARS-CoV-2 entry assay cells); series mostly up to 57.1 µM
Outline: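 HEK293-ACE2 cells (Expi293F stably expressing human ACE2) seeded overnight, then compound for 1 h plus 48 h at 37C. Viability as ATP content by luminescence; normalized to wells with cells and media-only wells.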
Potency is read from the fitted curve at half-maximal effect.

Which Potency does the source give for `CCCCCCCCCCCCCCCC[n+]1ccccc1` here?
The Potency was 11.2 µM (active).

With `C#C[C@]1(OC(C)=O)CC[C@H]2[C@@H]3CCC4=C[C@@H](OC(C)=O)CC[C@@H]4[C@H]3CC[C@@]21C` as the compound, how does the Potency read?
The Potency was “inactive”.

For `CC(C)(C)c1ccc(C(=O)CCCN2CCC(OC(c3ccccc3)c3ccccc3)CC2)cc1`, which Potency is on record?
Its Potency is “inactive”.

With `CCN(CCCc1ccccc1)CCCc1ccccc1` as the compound, how does the Potency read?
The Potency was “inactive”.

For `CCc1ccc(C(=O)C(C)CN2CCCCC2)cc1` (stereo not drawn), which Potency is on record?
Its Potency is “inactive”.

For `CC[C@H](c1ccc(O)cc1)[C@@H](CC)c1ccc(O)cc1`, which Potency is on record?
Its Potency is “inactive”.

Which Potency does the source give for `OC(CCN1CCCCC1)(c1ccccc1)c1ccccc1` here?
Its Potency is “inactive”.

Which Potency does the source give for `Clc1ccc(Cn2c(CN3CCCC3)nc3ccccc32)cc1` here?
Its Potency is “inactive”.

Which Potency does the source give for `CC1CCCCN1CCCOC(=O)c1ccc(OC2CCCCC2)cc1` (stereo not drawn) here?
Its Potency is “inactive”.

Which Potency does the source give for `CC1(C)CCC(C)(C)c2cc(NC(=O)c3ccc(C(=O)O)cc3)ccc21` here?
Its Potency is “inactive”.

For `O=C(Nc1ccc(Cl)cc1)Nc1ccc(Cl)c(C(F)(F)F)c1`, which Potency is on record?
The Potency was 22.4 µM (active).

Which Potency does the source give for `CO[C@@H]1[C@@H](O[C@@H]2O[C@H](C)[C@@H](O[C@H]3C[C@@](C)(O)[C@@H](O)[C@H](C)O3)[C@H](N(C)C)[C@H]2O)[C@@H](CC=O)C[C@@H](C)[C@@H](O[C@@H]2CC[C@H](N(C)C)[C@@H](C)O2)/C=C/C=C/C[C@@H](C)OC(=O)C[C@H]1OC(C)=O` here?
The Potency was “inactive”.

For `O=C(CCCN1CCC(O)(c2ccc(Br)cc2)CC1)c1ccc(F)cc1`, which Potency is on record?
The Potency was “inactive”.

For `CCCCN(CCCC)CCC(O)c1cc2c(Cl)cc(Cl)cc2c2cc(C(F)(F)F)ccc12` (stereo not drawn), which Potency is on record?
Its Potency is “inactive”.

For `Clc1ccc2c(c1)CCc1cccnc1C2=C1CCNCC1`, which Potency is on record?
Its Potency is “inactive”.

With `CCN(CC)CCOC(=O)C1(c2ccccc2)CCCC1` as the compound, how does the Potency read?
Its Potency is “inactive”.

For `C=Cc1c(C)c2cc3[nH]c(cc4nc(cc5nc(cc1[nH]2)C(C)=C5CCC(=O)O)C(CCC(=O)O)=C4C)c(C)c3C=C`, which Potency is on record?
Its Potency is “inactive”.

With `CN(C)CCn1nnnc1SCC1=C(C(=O)O)N2C(=O)[C@@H](NC(=O)Cc3csc(N)n3)[C@H]2SC1` as the compound, how does the Potency read?
Its Potency is “inactive”.

With `COP(=S)(OC)Oc1ccc(S(N)(=O)=O)cc1` as the compound, how does the Potency read?
The Potency was “inactive”.

With `Cc1ccc(Cl)c(OCC(O)CNC(C)(C)C)c1` (stereo not drawn) as the compound, how does the Potency read?
Its Potency is “inactive”.

With `CN1CCCN(C(c2ccccc2)c2ccc(Cl)cc2)CC1` (stereo not drawn) as the compound, how does the Potency read?
Its Potency is “inactive”.

For `CN1CCC(=C2c3ccccc3CCc3cccnc32)CC1`, which Potency is on record?
Its Potency is “inactive”.

Which Potency does the source give for `CC(C)C[C@@H]1[C@H](c2ccccc2)OC(=O)N1CCCN1CCCCCC1` here?
The Potency was “inactive”.

Which Potency does the source give for `CCN(CC)CCOc1ccccc1C(=O)CCc1ccccc1` here?
Its Potency is “inactive”.

For `CC[N+]1(CC)CCC(=C(c2ccccc2)c2ccccc2)C1C` (stereo not drawn), which Potency is on record?
Its Potency is “inactive”.

With `CC(Oc1c(Cl)cccc1Cl)C1=NCCN1` (stereo not drawn) as the compound, how does the Potency read?
Its Potency is “inactive”.

With `Oc1cccc(-c2c3nc(c(-c4cccc(O)c4)c4ccc([nH]4)c(-c4cccc(O)c4)c4nc(c(-c5cccc(O)c5)c5ccc2[nH]5)CC4)C=C3)c1` as the compound, how does the Potency read?
Its Potency is “inactive”.

Which Potency does the source give for `CCCCCCCCCCCCCCCCC(C(=O)O)C(O)(CC(=O)O)C(=O)O` (stereo not drawn) here?
Its Potency is “inactive”.

For `NC1=NCC2c3ccccc3Cc3ccccc3N12` (stereo not drawn), which Potency is on record?
The Potency was “inactive”.

Which Potency does the source give for `CN(C)CCOC1=Cc2ccccc2Sc2ccc(Cl)cc21` here?
The Potency was “inactive”.

With `COc1cc(N)c(Cl)cc1C(=O)NC1CCN(Cc2ccccc2)CC1` as the compound, how does the Potency read?
The Potency was “inactive”.

For `O=C(O)[C@H](O)[C@@H](O)[C@H](O[C@@H]1O[C@H](CO)[C@H](O)[C@H](O)[C@H]1O)[C@H](O)CO`, which Potency is on record?
Its Potency is “inactive”.

Which Potency does the source give for `CCOC(=O)C1=C[C@]2(CC)CCCN3CCc4c(n1c1ccccc41)[C@@H]32` here?
The Potency was “inactive”.

For `Oc1ccc(O)cc1`, which Potency is on record?
The Potency was “inactive”.

With `O=c1[nH]c(=O)c2[nH]c(=O)[nH]c2[nH]1` as the compound, how does the outcome read?
The outcome was “inactive [at 11.3 µM]”.

For `CCN(CC)CCOCCOC(=O)C1(c2ccccc2)CCCC1`, which Potency is on record?
The Potency was “inactive”.

With `C=CCOc1cc(Cl)ccc1C(=O)NCCN(CC)CC` as the compound, how does the Potency read?
Its Potency is “inactive”.

Which Potency does the source give for `COc1ccc(CCN(C)CCCC(C#N)(c2cc(OC)c(OC)c(OC)c2)C(C)C)cc1OC` (stereo not drawn) here?
Its Potency is “inactive”.
